From PubChem BioAssay AID2174 (The Scripps Research Institute Molecular Screening Center, 2009)
Hit rate of the full screen: of about 320,000 compounds, about 500 (0.16%) were called active. Shown is part of a subset that was picked to be rich in actives. A number with no mark means an inactive call.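 The calls were made as follows: active = inhibition above the mean of all tested compounds plus 3 SD, set per campaign (cut at about 14% in these data); inactive = the rest.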

The compounds below were run against Acyl-protein thioesterase 1 (Homo sapiens) (UniProt O75608) (assay: inhibition of human lysophospholipase 1 – biochemical, fluorescence polarization, FP-Rh probe ABPP, counter-screen for PME1 inhibitor project, primary screen (AID 2174;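 also: inhibitors block serine hydrolase probe labeling of LYPLA1 so polarization falls; 0% = enzyme with DMSO and 100% = wells lacking LYPLA1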)). Conditions: recombinant LYPLA1, FP-Rh probe fluorescence polarization; at 5.9 µM; active compounds read high.
Sequence of Acyl-protein thioesterase 1 (Homo sapiens) (O75608 whole entry, looked up): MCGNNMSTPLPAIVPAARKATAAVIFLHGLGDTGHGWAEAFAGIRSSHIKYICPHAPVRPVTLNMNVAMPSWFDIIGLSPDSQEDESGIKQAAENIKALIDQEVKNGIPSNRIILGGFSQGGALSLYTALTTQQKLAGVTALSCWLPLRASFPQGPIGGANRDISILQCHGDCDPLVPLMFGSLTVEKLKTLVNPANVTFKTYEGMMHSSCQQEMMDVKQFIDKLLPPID

`O=c1[nH]n(-c2ccc([N+](=O)[O-])cc2)c(=O)c2ccccc12` was tested, and the inhibition was 22.9% (active).
For `CCOc1ccc(C(=O)NC(=S)Nc2ccc(N3CCOCC3)c(Cl)c2)cc1[N+](=O)[O-]`, the inhibition was 19.9% (active).
For `CCC(=C/c1sc2ccc3ccccc3c2[n+]1C)/C=C1\Sc2ccc3ccccc3c2N1C`, the inhibition was 25% (active).
With `O=C(COc1ccc(Cl)cc1)N1CCN(c2cccc(C(F)(F)F)c2)CC1` the inhibition was 20.5% (active).

First: COc1cnn(-c2ccc([N+](=O)[O-])cc2)c(=O)c1Cl
Second: O=c1[nH]c2cccnc2n1-c1ccc([N+](=O)[O-])cc1
The inhibition of the first is higher: 3.8% for the first, -1.44% for the second.

First: CCNC(=O)CC1C(=O)N(c2ccc(F)cc2)C(=O)N1Cc1cccs1 (stereo not given)
Second: COc1ccccc1C(CNC(=O)c1cccc(S(=O)(=O)Nc2ccc(F)cc2)c1)N(C)C (stereo not given)
The inhibition of the first is higher: 1.31% for the first, -0.85% for the second.

Going from `Cc1cc(C)c2c(n1)sc1c(=O)n(-c3ccccc3)c(=O)[nH]c12` to `Cc1c(C)c2ccc(OCC(=O)N3CCN(c4cccc(Cl)c4)CC3)cc2oc1=O`, the inhibition rises from -3.16% to 6.19%.

Compared with `CCOc1ccc(S(=O)(=O)N/N=C(\C)c2ccc(Cl)c(Cl)c2Cl)cc1`, `O=C(COc1ccc(Cl)cc1)N1CCN(S(=O)(=O)c2ccc(Cl)cc2)CC1` is lower in inhibition: 0.76% for the first, -0.66% for the second.

Compared with `C=CCSC(CC)(CC)C(N)=O`, `CCCc1ccc(OCC(O)CN2CCN(C(=O)OCC)CC2)cc1` (stereo not given) is lower in inhibition: 6.47% for the first, 2.73% for the second.

Going from `COc1cccc(OC)c1C(=O)NC(=S)Nc1ccc(N2CCOCC2)c(Cl)c1` to `CCOc1ccc(C(=O)NC(=S)Nc2ccc(NC(=O)C(C)C)cc2)cc1[N+](=O)[O-]`, the inhibition rises from -4.94% to 2.01%.

Going from `CCN1C(=NCCc2cccnc2)N[C@@H](c2ccccc2)C(C(=O)OC)=C1C` to `CC/C(=N\NC(=O)c1c(C)nc2ccccn12)c1ccc(Cl)cc1`, the inhibition falls from -0.51% to -2.24%.

Going from `Cc1ccc(NC(=O)c2ccc(CSc3ncnc4nc[nH]c34)cc2)c(C)c1` to `CC(C)(C)NC(=O)COc1ccc(CNc2ccc3[nH]c(=O)[nH]c3c2)cc1`, the inhibition rises from -1.38% to -1.08%.

Compared with `CC(Oc1ccc(F)cc1)C(=O)N1CCN(c2ncccn2)CC1` (stereo not given), `O=C(c1ccc(Br)o1)N1CCN(CCOc2ccccc2)CC1` is higher in inhibition: -4.75% for the first, 2.69% for the second.

Going from `CC1(C)OC(=O)C(=CNC(CO)C(=O)O)C(=O)O1` (stereo not given) to `CC(CC(=O)C1C(C)C=CCC1(C)C)NNC(N)=O` (stereo not given), the inhibition rises from -1.91% to 0.24%.

`O=C(c1ccco1)N1CCN(CC(=O)N(C2CCCCC2)C2CCS(=O)(=O)C2)CC1` (stereo not given) gave an inhibition of 5.75%.
